Data: PubChem BioAssay AID493170 (National Center for Advancing Translational Sciences (NCATS), 2011)
Inconclusive results are not listed. Activity calls are given as the source filed them. Calls come from the whole dose curve; as a rule, active = well fitted inhibition curve with a large enough effect; inconclusive = small, poorly fitted or top-dose-only effect, or effect the other way; inactive = flat fitted curve, though single readings scatter.

What follows are molecules tested against Ubiquitin carboxyl-terminal hydrolase 2 (Homo sapiens) (UniProt O75604) (assay: Ub-rhodamine 110 based assay for inhibitors Ubiquitin-specific Protease USP2a). Conditions: USP2a Ub-rhodamine110 cleavage, fluorescence; series mostly up to 38.3 µM; activity change, negative = inhibition: at the top concentration.
Procedure, shortened: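 5 nM USP2a preincubated with compounds for 30 min at RT in 20 mM Tris-HCl pH 8.0, 2 mM CaCl2, 2 mM beta-mercaptoethanol, 0.05% CHAPS. Cleavage of 150 nM Ub-rhodamine 110 read kinetically (Ex 485/Em 531) for 7 min.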
% is set by controls: 0 for no effect and ±100 for the full control effect; potency is the fitted concentration of half-maximal effect.
Note: nearly all actives have a fitted effect of over 50% in size.

Sequence of Ubiquitin carboxyl-terminal hydrolase 2 (Homo sapiens) (O75604 whole entry, looked up): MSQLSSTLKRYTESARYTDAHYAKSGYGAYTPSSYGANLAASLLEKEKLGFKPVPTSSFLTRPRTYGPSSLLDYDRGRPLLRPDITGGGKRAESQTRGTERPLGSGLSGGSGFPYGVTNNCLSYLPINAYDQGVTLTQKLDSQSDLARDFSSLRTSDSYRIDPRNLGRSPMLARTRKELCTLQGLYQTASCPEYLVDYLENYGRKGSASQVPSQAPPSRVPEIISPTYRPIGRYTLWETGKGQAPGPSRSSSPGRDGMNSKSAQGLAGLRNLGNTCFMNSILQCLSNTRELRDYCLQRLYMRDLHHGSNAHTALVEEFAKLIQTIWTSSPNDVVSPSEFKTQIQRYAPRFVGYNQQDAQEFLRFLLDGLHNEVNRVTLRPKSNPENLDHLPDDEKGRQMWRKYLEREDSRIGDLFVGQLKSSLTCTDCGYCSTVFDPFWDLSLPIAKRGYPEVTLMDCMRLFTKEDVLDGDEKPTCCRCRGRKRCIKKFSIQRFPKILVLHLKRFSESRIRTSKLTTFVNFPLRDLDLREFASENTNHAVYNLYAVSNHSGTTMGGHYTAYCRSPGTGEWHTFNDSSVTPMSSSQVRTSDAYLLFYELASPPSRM

SMILES	activity change, negative = inhibition	Potency
CC(C)(C)C1CCC(=NNC(=O)CN(c2ccccc2)S(C)(=O)=O)CC1 (centres undefined)	-13.3% (inactive)	
CCCNC(=O)CS(=O)Cc1nc(-c2ccccc2C)oc1C (centres undefined)	-6.47% (inactive)	
COc1ccc(S(=O)(=O)N2CCCCC2)cc1NC(=O)Cc1c[nH]c2ccccc12	-20.6% (inactive)	
CCOc1ccccc1C(=O)Nc1nnc(C(C)C)s1	-14.6% (inactive)	
CCc1ccc([C@@H]2CC=C(C(=O)O)[C@H](c3ccc(C(C)(C)C)cc3)N2S(=O)(=O)c2ccc(C)cc2)cc1		10 µM (active)
CCCCC(OC(=O)c1cc2occc2n1C)C(=O)NCC1CCCO1 (centres undefined)	-5.56% (inactive)	
COc1ccc(NC(=O)CN(Cc2ccccc2)S(C)(=O)=O)cc1	-5.7% (inactive)	
Cc1ccc(C(=O)Oc2coc(CSc3nnc(NC(=O)c4cccs4)s3)cc2=O)cc1		11.2 µM (active)
CC(=O)c1ccc(Nc2ncnc3c2oc2ccccc23)cc1	-4.39% (inactive)	
FC(F)(F)c1cnc2c(c1)Nc1ccccc1S2	5.47% (inactive)	
O=C(CSc1nnc(SCc2ccccc2)s1)N/N=C/C=C/c1ccco1		6.31 µM (active)
Cc1ccc2oc(=O)c3cnn(CC(=O)NCCCOC(C)C)c3c2c1	-7.98% (inactive)	
COc1ccc(-c2nc3cc(NC(=O)Cc4ccc(OC)c(OC)c4)ccc3o2)cc1	3.85% (inactive)	
CCCCC1CCC(C(=O)Nc2ccc(S(=O)(=O)Nc3nccs3)cc2)CC1 (centres undefined)		10 µM (active)
NS(=O)(=O)c1ccc(NC(=O)/C=C/c2cn(-c3ccccc3)nc2-c2cccc(Cl)c2)cc1		8.91 µM (active)
COc1ccc(/C=C2\SC(=S)N(NS(=O)(=O)c3ccc(C)cc3)C2=O)c(OC)c1		10 µM (active)
CNc1sc(C(=O)c2ccc(F)cc2)c(N)c1-c1nc2ccccc2s1	-5.39% (inactive)	
NC(=O)c1c(NC(=O)CSc2nnc(-c3ccco3)n2-c2ccccc2)sc2c1CCC2		5.01 µM (active)
Cn1c(C(=O)N2CCN(Cc3ccc4c(c3)OCO4)CC2)cc2sccc21	5.73% (inactive)	
Cc1cccc(N2CCN(C(=O)CCc3nc4ccccc4[nH]3)CC2C)c1 (centres undefined)	-0.393% (inactive)	

SMILES	activity change, negative = inhibition	Potency
Cc1ccc2[nH]c3c(c2c1)CN(C(=O)CN1CCSCC1)CC3	1.52% (inactive)	
O=C1S/C(=C\C=C\c2ccco2)C(=O)N1c1ccc(O)cc1		8.91 µM (active)
COc1ccc2cc(CN(C(=O)Nc3ccccc3)C3CCCC3)c(=O)[nH]c2c1	-11.7% (inactive)	
O=C(CCNc1cccc(Cl)c1)c1ccco1	10.6% (inactive)	
CCOC(=O)COc1ccccc1/C=N/O	-0.957% (inactive)	
Cc1c(NC(=O)C2CCCN(S(=O)(=O)c3cnc[nH]3)C2)c(=O)n(-c2ccccc2)n1C (centres undefined)	-9.5% (inactive)	
CC(C)(C)OC(=O)C[C@H]1C/C=C\C[C@H](CC(=O)N(CCO)Cc2ccccc2)C(=O)NC[C@H](c2ccccc2)OC1=O	-3.48% (inactive)	
CC1=NN(C(=O)c2csc(C)c2C)C(O)(C(F)(F)F)C1 (centres undefined)	-1.72% (inactive)	
Cc1ccc(C2=NC(=O)/C(=C/c3cc(O)c(O)c(Br)c3)S2)cc1		1.58 µM (active)
Cc1cc(C)n2cc(CSc3nnnn3-c3ccccc3C)nc2n1	-16.8% (inactive)	
C#CCOCCOCCOCCNc1nc(N2CCN(C(=O)CCCCCCCCCCNC(=O)[C@H]([C@@H](C)CC)n3cc(CCCCCN)nn3)CC2)nc(N2CCN(C(=O)CCCCCCCCCCNC(=O)[C@H]([C@@H](C)CC)n3cc(CCCCN=C(N)N)nn3)CC2)n1		12.6 µM (active)
O=c1oc2c(CN3CCCCC3)c(O)ccc2c2c1CCCCC2	3.64% (inactive)	
CCC(C)NC(=O)CSC1=Nc2ccccc2C2=NC(c3ccccc3)C(=O)N12 (centres undefined)	-14% (inactive)	
CSC1=NCCN1C(=O)Cc1ccc(F)cc1	6.29% (inactive)	
C[C@](N)(Cc1ccc(O)c(O)c1)C(=O)O	-6.04% (inactive)	
Cc1ccc(Nc2cc(C)nc(NCc3ccccc3)n2)cc1	-3.78% (inactive)	
CCOc1ccc(NC(=O)c2cccc(-n3cnnn3)c2)cc1	1.58% (inactive)	
COc1cc(C)ccc1OCCOc1cc(C)ccc1Cl	-9% (inactive)	
COc1cc(OC)cc(-c2c(C#Cc3ccsc3)c3cc(-c4ccc(OC)c(F)c4)ccc3n2C)c1	-6.24% (inactive)	
